This is an account of results in PubChem BioAssay AID493011 (Sanford-Burnham Center for Chemical Genomics, 2011).

Among all 330,000 compounds or so, about 1,400 (0.42%) were called active.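 The calls were made as follows: active = at least 40% inhibition at 20 µM here, with at most 30% in a related deaminase screen; inactive = the rest.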 Shown is part of a subset that was picked to be rich in actives.

DNA dC->dU-editing enzyme APOBEC-3A (Homo sapiens), sequence (P31941 whole entry, looked up): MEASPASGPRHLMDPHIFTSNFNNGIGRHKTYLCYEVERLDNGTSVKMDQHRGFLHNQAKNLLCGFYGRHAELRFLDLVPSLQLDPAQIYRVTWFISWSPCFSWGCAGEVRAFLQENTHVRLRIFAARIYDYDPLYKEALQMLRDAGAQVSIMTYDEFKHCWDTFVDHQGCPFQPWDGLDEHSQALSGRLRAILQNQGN

The assay concerns the target DNA dC->dU-editing enzyme APOBEC-3A (Homo sapiens) (UniProt P31941). Nature of the assay: blockers of A3A cytidine deamination on DNA – biochemical, FAM/TAMRA oligo cleavage fluorescence, selectivity assay for APOBEC3G inhibitor project, primary screen (AID 493011).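 Also: plate controls were A3A with DMSO for no effect and wells lacking A3A enzyme for full effect.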 Conditions: recombinant A3A, FAM/TAMRA ssDNA deamination fluorescence; at 20 µM; hits give high values.
As for `COCCCn1c(SCC(=O)Nc2ccccc2)nnc1-c1ccncc1`, the inhibition (in general, the change of the read-out against control, counted positive when it falls) was 0.275% (inactive).

For `COc1c(C(=O)N2CCCC2)ccc2ccccc12`, the inhibition is 1.55% (inactive).

On to `CC(=O)NCc1ccc(-c2csc(NC(=O)CCCc3nc4ccccc4c(=O)[nH]3)n2)cc1`, for which the inhibition is 4.49% (inactive).

Turning to `CC(Oc1ccc(F)cc1)C(=O)Nc1cc(S(=O)(=O)N2CCOCC2)ccc1N1CCN(C)CC1` (stereo not drawn), the inhibition was 63.9% (active).

Turning to `O=[N+]([O-])c1ccc(N2CCN(CC(O)COc3ccccc3)CC2)cc1` (stereo not drawn), the inhibition is 0.14% (inactive).

Take `CCC(=O)c1ccc(OCC(O)CN2CC(C)OC(C)C2)cc1` (stereo not drawn): the inhibition was 0.408% (inactive).

For `CSc1ccc(/C=C2\NC(=O)NC2=O)cc1`, the inhibition was -4.33% (inactive).

Take `O=C(CN1C(=O)NC2(CCOc3ccccc32)C1=O)Nc1cccc([N+](=O)[O-])c1` (stereo not drawn): the inhibition is 6.58% (inactive).

Take `COc1ccc(CCNC(=O)COC(=O)/C=C/c2cccs2)cc1OC`: the inhibition was 48.9% (active).

For `COc1ccc(C(=O)NNc2cc(C)nc(NNC(=O)c3ccc(OC)cc3)n2)cc1`, the inhibition is 1.15% (inactive).

Consider `CC(=O)c1c(C)n(-c2ccc(N(C)C)cc2)c2ccc(OCC(N)=O)cc12`, for which the inhibition is -1.38% (inactive).

For `CC(C)c1ccc(C(=O)NCCCc2ccccc2)cc1`, the inhibition is -3.9% (inactive).

As for `Cc1cc(C(=O)N/N=C/c2ccccn2)c2ccccc2n1`, the inhibition is -3.08% (inactive).

`O=C(CNC1CCCCC1)NCC1(c2ccccc2)CCCC1`: the inhibition is 56.4% (active).

On to `Cc1cc2c(=O)n(CC(=O)NCC(=O)Nc3ccc(C(C)C)cc3)cnc2s1`, for which the inhibition was -11.2% (inactive).

As to `Cc1noc(C)c1S(=O)(=O)N(C)C[C@H]1Oc2ccc(NC(=O)C3CC3)cc2C(=O)N([C@H](C)CO)C[C@@H]1C`, the inhibition is -2.35% (inactive).

With `COc1ccc(C2C3=C(OC(C)=O)c4ccccc4C3=Nc3c2c(=O)n(C)c(=O)n3C)cc1` (stereo not drawn), the inhibition was -1.29% (inactive).

As to `COc1ccc(CC(=O)N2N=C(C)CC2(O)C(F)(F)F)cc1` (stereo not drawn), the inhibition is -1.7% (inactive).

`CSc1ccccc1NC(=O)c1cnc2sc(C)cn2c1=O`: the inhibition is 0.854% (inactive).

Take `C[N+](C)(C)CCNC(=O)c1cc[n+](Cc2ccccc2)c(/C=N/O)c1`: the inhibition was 77.9% (active).

As to `N#Cc1ccsc1NC(=O)CN1CCN(S(=O)(=O)c2cc(Cl)ccc2Cl)CC1`, the inhibition is 40.6% (active).

`Cc1cc(SCc2c(F)cccc2Cl)nc(=O)[nH]1`: the inhibition was 1.16% (inactive).

For `C/C(N)=C(/C#N)C(=O)COC(=O)C1CCN(C(=O)c2ccc(Cl)cc2)CC1`, the inhibition is -0.831% (inactive).

Turning to `CC(Oc1ccc(F)cc1)C(=O)N1CCN(c2ncccn2)CC1` (stereo not drawn), the inhibition is 3.53% (inactive).

Consider `CCS(=O)(=O)c1ccc2c(c1)N(S(=O)(=O)c1ccccc1)CC(C(=O)O)O2` (stereo not drawn), for which the inhibition is 1.33% (inactive).

Consider `COc1cc(C)c(Cl)cc1S(=O)(=O)n1ccnc1`, for which the inhibition is -3.09% (inactive).

As for `NS(=O)(=O)c1ccc(CNC(=O)c2cccc(Oc3ccccc3)c2)cc1`, the inhibition is -0.736% (inactive).

With `Cc1cccc(C(=O)NCC(=O)OCC(=O)N(C)CC(=O)Nc2ccccc2Cl)c1`, the inhibition was -1.62% (inactive).

Consider `CS(=O)(=O)NCc1ccc(C(=O)NCc2ccccc2)cc1`, for which the inhibition was -3.29% (inactive).

For `COc1ccccc1NC(=O)Nc1nnc(Cc2ccc(F)cc2)s1`, the inhibition was 0.132% (inactive).

Regarding `COCCCn1c(SCC(=O)NC2CCCC2)nnc1-c1ccccc1`, the inhibition was 0.169% (inactive).

In the case of `CN(CCOc1ccc(Br)cc1)CC(=O)Nc1cccc(S(=O)(=O)NC2=NCCC2)c1`, the inhibition is -4.16% (inactive).

In the case of `CC1(C)CC(=O)C(N=Nc2ccc(S(=O)(=O)N3CCCCCC3)cc2)=C(O)C1`, the inhibition was -0.085% (inactive).

Consider `COc1ccc(S(=O)(=O)NCCCCOc2ccc(Cl)cc2)cc1`, for which the inhibition was -0.023% (inactive).

Regarding `COC(=O)C1=C(C)N(C)C(=S)NC1c1ccccc1` (stereo not drawn), the inhibition is -2.13% (inactive).

Consider `CCN(C(=O)COc1cccnc1[N+](=O)[O-])C1CCS(=O)(=O)C1` (stereo not drawn), for which the inhibition is 0.474% (inactive).

For the compound `CCn1c(=O)c(=O)[nH]c2c(=O)oc3ccc(S(=O)(=O)Nc4ccc(OC)cc4)cc3c21`, the inhibition is -3.37% (inactive).

Consider `COc1ccccc1NC(=O)COC(=O)c1ccccc1SCC(=O)N1CCCC1`, for which the inhibition is 1.2% (inactive).

For `CCOC(=O)c1ccc(NC(=O)CNC(=O)c2ccco2)cc1`, the inhibition was -2.59% (inactive).

Consider `CC1CCCCC1NC(=O)NC(=O)COC(=O)C1=NN(c2ccccc2)C(=O)CC1` (stereo not drawn), for which the inhibition was 1.05% (inactive).

In the case of `CC(=O)c1sc2nc(SCC(=O)N3CCCCC3)[nH]c(=O)c2c1C`, the inhibition is 2.37% (inactive).

In the case of `C/C(=N\NC(=O)C1(C)CC1(Br)Br)c1ccc(C)cc1C` (stereo not drawn), the inhibition was 3.9% (inactive).

Turning to `CCOc1c(OC)cccc1C(=O)NCC1(c2ccccc2)CCCC1`, the inhibition is -3.19% (inactive).

Turning to `Cc1ccccc1C1=N/C(=C/c2cccnc2)C(=O)O1`, the inhibition was -1.12% (inactive).

Turning to `NS(=O)(=O)c1cc(C(=O)OCC(=O)NNC(=O)c2ccccc2)ccc1Cl`, the inhibition was 76% (active).

For the compound `Cc1nn2c(c1-c1ccccc1)N=C(c1ccco1)CC2c1ccccc1` (stereo not drawn), the inhibition is 0.496% (inactive).

For the compound `S=C(Nc1cccnc1)Nc1ccccn1`, the inhibition was 63.4% (active).

In the case of `C[N+](C)(C)CCOP(=O)([O-])OC[C@H](O)CO`, the inhibition is -3.05% (inactive).

As for `O=C1C2C3C=CC(C4CC34)C2C(=O)N1/N=C/c1ccc(-c2ccccc2[N+](=O)[O-])o1` (stereo not drawn), the inhibition is -4.49% (inactive).

Turning to `CC(C)CCOc1ccc(C(=O)C[N+]2(C)CCOCC2)cc1`, the inhibition is 83.1% (active).

As to `C=CC1=C(C(=O)O)N2C(=O)[C@@H](NC(=O)/C(=N\OCC(=O)O)c3csc(N)n3)[C@H]2SC1`, the inhibition is 13.4% (inactive).

As for `O=C(CSc1nccc(=O)[nH]1)Nc1ccc(N2CCOCC2)c(Cl)c1`, the inhibition was 50% (active).

On to `Cc1sc(NC(=S)NC(=O)c2cccs2)nc1-c1ccc(CC(C)C)cc1`, for which the inhibition was 2.88% (inactive).

`O=C(COC(=O)/C=C/c1ccc(Br)o1)Nc1cccc(S(=O)(=O)N2CCOCC2)c1`: the inhibition was 16.5% (inactive).

For `Cn1nnnc1NCc1ccc(Cl)c(Cl)c1`, the inhibition is 1.46% (inactive).

For `CN(CC(=O)Nc1ccc(F)c(F)c1F)C(=O)C1CC(=O)N(C2CCCC2)C1` (stereo not drawn), the inhibition is 0.598% (inactive).

Consider `CCCCNC(=O)N1CCCC(N(C)CCc2ccc(OC)c(OC)c2)C1` (stereo not drawn), for which the inhibition is -3.11% (inactive).

For the compound `COc1cc(/C=N\Nc2ccc([N+](=O)[O-])cn2)ccc1OCC(=O)O`, the inhibition is 71.8% (active).

As for `Cc1ccc(C(=O)N/N=C/c2cccc3ccccc23)cn1`, the inhibition was -4.44% (inactive).

In the case of `COc1ccc(Cc2nnc(N/N=C/c3ccccc3O)[nH]c2=O)cc1OC`, the inhibition is -1.76% (inactive).

On to `CCN(CC)CCNCC(=O)Nc1ccc(Oc2ccccc2)cc1`, for which the inhibition was -4.52% (inactive).

For `O=C(NC1CC1)C1CCCN(C(=O)NC2CCCCC2)C1` (stereo not drawn), the inhibition is -2.29% (inactive).

For the compound `CCc1nnc(NC(=O)CCC(=O)N2CCN(c3cc(C)ccc3C)CC2)s1`, the inhibition is -1.97% (inactive).

Consider `CC(CNC(=O)c1ccc(Br)o1)NC(=O)c1ccc(Br)o1` (stereo not drawn), for which the inhibition was 2.21% (inactive).

On to `Cc1nnc(CN(C)Cc2cn[nH]c2-c2ccc(-c3ccccc3)cc2)o1`, for which the inhibition is 1.98% (inactive).

On to `C/C(Cn1nnc2ccccc21)=N\OC(=O)c1cc(F)c(F)cc1Cl`, for which the inhibition is -2.44% (inactive).

Consider `O=C(COC(=O)c1ccccc1O)NCc1ccco1`, for which the inhibition was 32.8% (inactive).

With `COc1ccc(Br)cc1CN(C)C(=O)C1CC(=O)N(C2CCCC2)C1` (stereo not drawn), the inhibition is 43.5% (active).

As for `O=C(C[n+]1cc(Br)cc2ccccc21)c1ccc(F)cc1`, the inhibition is -1.32% (inactive).

On to `O=C(CCC1CCCCC1)Nc1cc(C(F)(F)F)ccc1N1CCOCC1`, for which the inhibition was 1.06% (inactive).

For `COc1ccccc1N1CCN(C(=O)CCS(=O)(=O)c2ccc3c(c2)NC(=O)C(C)S3)CC1` (stereo not drawn), the inhibition was 0.853% (inactive).

With `Cc1cccc(N2C(=O)N3[C@H](c4ccc(F)cc4)[C@@H]4C(=O)N(C5CCCCC5)C(=O)[C@@H]4[C@]3(Cc3ccccc3)C2=O)c1`, the inhibition was 0.21% (inactive).

In the case of `CCN1C(=NCCc2cccnc2)N[C@@H](c2ccccc2)[C@H](C(=O)OC)[C@H]1C`, the inhibition was 68.2% (active).

For the compound `CCN1C(=NCCc2cccnc2)N[C@@H](c2ccccc2)C(C(=O)OC)=C1C`, the inhibition was 67.6% (inactive).

As to `CCN1C(=O)N[C@@H](c2ccccc2)[C@H](C(C)=O)[C@H]1C`, the inhibition was -2% (inactive).

For `CC1=C(C(N)=O)C(c2sccc2C)n2nnnc2N1` (stereo not drawn), the inhibition was 0.148% (inactive).

As to `Cc1cc(Cl)ccc1C(=O)C1CCCN(C(=O)c2nonc2C)C1` (stereo not drawn), the inhibition was -5.04% (inactive).

For `Cc1cc(=O)cc(C)n1-c1ccc(Cl)c(Cl)c1`, the inhibition is 1.75% (inactive).

With `Cc1ccccc1-n1c(C)cc(/C=N/NC(=O)c2ccc(CN3CCOCC3)cc2)c1C`, the inhibition was 0.38% (inactive).

As to `Cc1cc(/C=N/NC(=O)CC2(C)OCCO2)c(C)n1-c1ccc(Cl)c(Cl)c1`, the inhibition was 56.8% (active).

`CCOc1ccc(S(=O)(=O)Nc2ccncc2)c(C)c1C`: the inhibition was -0.833% (inactive).

Turning to `CC(=O)Nc1ccc(Nc2cc(C)nc(Nc3ccc(NC(C)=O)cc3)n2)cc1`, the inhibition was 52.3% (active).

In the case of `Cc1nnsc1S(=O)(=O)Cc1ccccc1Cl`, the inhibition was -0.082% (inactive).

For `Cc1ccc(NC(=O)CN(C)C(=O)COC(=O)C(C)(C)Oc2ccc(Cl)cc2)cc1`, the inhibition was 1.01% (inactive).

In the case of `O=C(COc1ccccc1)Nc1ccc(C(=O)N2CCCC2)cc1`, the inhibition was 0.542% (inactive).

On to `CCOC(=O)c1ccc(NC(=O)CSc2ncccn2)cc1`, for which the inhibition was 66.1% (active).

Take `COc1cc(C(CCN2CCN(c3ccccc3)CC2)c2c(OC)cc(OC)c3ccc(=O)oc23)cc(OC)c1OC` (stereo not drawn): the inhibition was -5.74% (inactive).

Consider `CC(C)c1ccc(NC(=O)C2CCCN(S(=O)(=O)c3cccnc3)C2)cc1` (stereo not drawn), for which the inhibition is 3.03% (inactive).

Consider `Cc1nnc(N/N=C/c2ccccn2)[nH]c1=O`, for which the inhibition is 42.1% (active).

As for `Cc1cc2c(cc1C)[n+](C)cn2CC(O)COCC1CC=CCC1` (stereo not drawn), the inhibition is 46.1% (active).

As for `COc1cccc(NC(=O)CN(C)C(=O)/C=C/c2cc(OC)ccc2OC)c1`, the inhibition was -6.53% (inactive).

As to `CN(C)S(=O)(=O)c1ccc(N2CCCC2)c(C(=O)Nc2cccc(F)c2)c1`, the inhibition is -1.6% (inactive).

`CC(C)c1ccc(/C=C2\NC(=O)NC2=O)cc1`: the inhibition was 82.8% (active).
